The assay can be described thus: inhibitors of arbovirus infection in cells – cell-based, full library, 10K replicate subset, primary screen (AID 1251).
[1] abbreviates: arbovirus infection cell-based antiviral screen, at 10 µM, stronger effect = higher value.
The mark [2] stands for this setting: arbovirus infection cell-based antiviral screen; at 10 µM; stronger effect = higher value.
The mark [3] stands for this setting: arbovirus infection cell-based antiviral screen; measured here: 10K subset replicate screen; at 10 µM; stronger effect = higher value.

The structures appear in SMILES notation. The campaign covered roughly 200,000 compounds. About 720 (0.36%) were called active. Rule as the data show it: active = inhibition above about 30%; inactive = the rest, inconclusive results apart. For the sample, actives were picked, then their nearest neighbours and some compounds at random.

In the case of `NC(=O)COc1ccc(NC(=O)c2ccccc2-c2ccccc2)cc1`, the inhibition under setting [1] is -1.27% (inactive).

`COCCn1c(SCC(=O)Nc2cc(Cl)ccc2OC)nc2c(c1=O)SC(C)C2` (stereo unspecified): the inhibition runs as follows: under setting [2], 31.7% (active); under setting [3], 23%. As to `CCn1c(SCC(=O)Nc2ccccc2F)nc2c(c1=O)SC(C)C2` (stereo unspecified), the inhibition under setting [1] was 13.7% (inactive). Same read-out and setting: under `CC1Cc2nc(SCC(=O)Nc3ccccc3F)n(C)c(=O)c2S1` (stereo unspecified) stands 6.16% (inactive); under `COc1ccc(C)cc1NC(=O)CSc1ccc(Cl)cc1`, 3.07% (inactive). The same measure, in the same setting: under `O=C(CSc1ccccc1)Nc1cc(Cl)ccc1Oc1ccccc1` stands 31.3% (active); under `CC(=O)Nc1ccc(SCC(=O)Nc2ccccc2Oc2ccccc2)cc1`, -11.3% (inactive). The same measure, in the same setting: under `C=Cn1c(C(=O)O)ccc1-c1ccc(OC)cc1` stands -6.55% (inactive); under `CCn1c(-c2cccnc2Cl)nc2cc(C)c(C)cc21`, 9.84% (inactive); under `Cc1cc(F)ccc1S(=O)(=O)Nc1ncnc2scc(-c3ccc(F)cc3)c12`, 34.8% (active). Turning to `CCn1cnc2scc(-c3ccc(C)c(C)c3)c2c1=O`, the inhibition under setting [1] is -10.7% (inactive). The same measure, in the same setting: in the case of `COc1ccc(-c2csc3ncnc(Oc4ccc5c(C)cc(=O)oc5c4)c23)cc1` it was -19% (inactive); in that of `Cc1cccc(C)c1NC(=O)Nc1ccccc1-n1ccnc1`, 0% (inactive); in that of `CCN(/N=C/c1ccc(N(C)C)cc1)c1nc2ccccc2[nH]1`, -9.69% (inactive). Still for that read-out and setting: under `CCNC(=S)NNC(=O)C1CCN(Cc2ccccc2)CC1` stands 0.25% (inactive); under `CCN(CCO)C(=S)Nc1cc(C(=O)OC)ccc1C(=O)OC`, -0.56% (inactive). Same read-out and setting: under `CC(=O)Nc1ccc(Sc2ccccc2C(=O)N2CCCC2)cn1` stands 12.2% (inactive); under `CN(C)c1nc(-c2cccnc2)nc(-c2ccc(Cl)cc2)c1C#N`, -9.56% (inactive); under `O=C(CCN1CCN(C/C=C/c2ccccc2)CC1)Nc1cccc(F)c1`, -4.37% (inactive). Consider `CC/C(=N\NC(=S)NC(C)C)c1ccc(OC(F)F)cc1`, for which the inhibition under setting [1] was 1.93% (inactive). Same read-out and setting: under `CC(=O)NC(CC(=O)O)c1ccc(F)cc1` (stereo unspecified) stands 4.26% (inactive); under `CC(Nc1nc(N2CCCC2)nc2ccccc12)c1ccccc1` (stereo unspecified), -47.5% (inactive); under `Cc1ccc(C(CC(=O)O)Nc2nc(N3CCCCC3)nc(N3CCCCC3)n2)cc1` (stereo unspecified), 31.3% (active). The same measure, in the same setting: in the case of `O=[N+]([O-])c1ccc2oc(-c3cccc(O)c3)nc2c1` it was 0.35% (inactive).

With `COc1ccc(Nc2nc(NCc3ccco3)nc(N/N=C/c3ccccc3Cl)n2)cc1`, the inhibition under setting [1] is -9.8% (inactive). The same measure, in the same setting: in the case of `CC1CCCC(NC(=O)c2cccc(N3CCCC3=O)c2)C1C` (stereo unspecified) it was 15.1% (inactive); in that of `O=C(Nc1ccc(-c2ccc3nncn3n2)cc1)C1CCCCC1`, 2.96% (inactive); in that of `CC(CC(=O)O)C(=O)c1ccc(Cl)c([N+](=O)[O-])c1` (stereo unspecified), 5.76% (inactive). On the same count and under the same terms, under `CCO[C@@H]1OC(C(=O)N2CCOCC2)=C[C@H](C)[C@H]1CCCO` stands 1.57% (inactive); under `COc1ccc(C(=O)OCC(=O)NC(=O)CCSc2ccccc2)cc1`, -0.73% (inactive). The same measure, in the same setting: under `Cc1ccccc1Nc1scc(-c2ccc(Br)cc2)[n+]1-c1ccccc1C` stands 15.8% (inactive); under `O=C(CC1C(=O)NCCN1Cc1ccc(-c2ccccc2)cc1)NCC1CCOCC1` (stereo unspecified), 1.09% (inactive); under `Cc1ccc(CNC(=O)Cn2c(=O)c3sccc3n(Cc3cccc([N+](=O)[O-])c3)c2=O)cc1`, -23.2% (inactive). Consider `C/C(=N\NC(=O)c1ccc(NS(=O)(=O)c2cccs2)cc1)c1ccc2ccccc2c1`, for which, under setting [1], the inhibition is -27.7% (inactive). As for `O=c1[nH]c(SCc2ccccc2)nnc1-c1ccccc1`, the inhibition under setting [1] was 33.1% (active). Still for that read-out and setting: under `c1ccc(CSc2nnc(-c3ccco3)c(-c3ccco3)n2)cc1` stands 13.1% (inactive); under `Cc1ccccc1CSc1nnc(-c2ccccc2)c(=O)[nH]1`, 1.96% (inactive). Still for that read-out and setting: in the case of `O=C(Cn1cnc([N+](=O)[O-])n1)NCCc1ccccc1` it was -2.73% (inactive); in that of `CC(=O)Oc1ccccc1C(=O)Nc1ncc([N+](=O)[O-])s1`, 31.3% (active).

Regarding `O=C(Cc1c(F)cccc1Cl)Nc1ncc([N+](=O)[O-])s1`, the inhibition under setting [1] is 25.4% (inactive). The same measure, in the same setting: under `O=C(CCc1ccccc1)Nc1ncc([N+](=O)[O-])s1` stands 14.4% (inactive); under `Cc1ccc(-c2csc(NC(=O)c3cccs3)n2)cc1`, 103% (active). The same measure, in the same setting: under `Cc1ccc(-c2csc(NNC(=O)c3ccccc3)n2)cc1` stands -29.2% (inactive). In the case of `Cc1nc(-c2ccc(NC(=O)c3cccs3)cc2)cs1`, under setting [1], the inhibition was -9.57% (inactive). Consider `COc1ccc(OC)c(-c2c(=O)n(OCc3ccccc3Br)c3ccccc3[n+]2[O-])c1`, for which the inhibition under setting [1] was 6.28% (inactive).

Regarding `O=C(COC(=O)c1ccccc1)Nc1ccccc1Sc1ccccc1`, the inhibition under setting [1] is -1.75% (inactive). Still for that read-out and setting: under `O=c1[nH]c(CN2CCN(S(=O)(=O)c3ccc4c(c3)OCCO4)CC2)nc2sc3c(c12)CCCC3` stands 11.3% (inactive). On the same count and under the same terms, in the case of `CCCCOc1ccc(NC(=O)[C@@H]2CCCN2C(=O)C2CCN(S(=O)(=O)c3ccc(C)cc3)CC2)cc1` it was -16.3% (inactive); in that of `Cc1cc(C)c(C#N)c(N2CCC(C(N)=O)CC2)n1`, 2.87% (inactive); in that of `CC(NC(=O)C(=O)NN=C1CCC(C(C)(C)C)CC1)c1ccccc1` (stereo unspecified), 1.88% (inactive).

Turning to `Cc1sc2nc(CC(N)=O)[nH]c(=O)c2c1-c1ccccc1`, the inhibition under setting [1] is 3.01% (inactive).

For `Cc1ccsc1C1C(C#N)=C(N)OC2=C1C(=O)CC(C)C2` (stereo unspecified), the inhibition under setting [1] is -1.92% (inactive). The same measure, in the same setting: in the case of `C=CCN1C(=O)C(O)(CC(=O)c2ccccn2)c2ccccc21` (stereo unspecified) it was -2.77% (inactive); in that of `Cc1ccc(NC(=O)N2CCC(c3nc4c(nnn4Cc4c(F)cccc4Cl)c(=O)[nH]3)CC2)cc1`, -3.45% (inactive); in that of `O=C(Nc1ccc(F)cc1)N1CCCC(c2nc3c(nnn3Cc3ccccc3Cl)c(=O)[nH]2)C1` (stereo unspecified), 12.4% (inactive).

Regarding `Cc1ccc(C)c(Cn2nnc3c(=O)[nH]c(C(=O)Nc4ccc(F)cc4)nc32)c1`, the inhibition under setting [1] was 39.7% (active).

With `CSCCNCc1cn(-c2ccc(F)cc2F)nc1-c1ccccc1C`, under setting [1], the inhibition was -1.44% (inactive). Still for that read-out and setting: under `CCOC(=O)Cc1ncccc1C(=O)Nc1ccc(OC(F)(F)F)cc1` stands 4.21% (inactive).

In the case of `Cc1nn(Cc2ccc(Cl)cc2)c(Cl)c1/C=N/NC(=O)CNc1ccccc1F`, the inhibition under setting [1] is -16.6% (inactive).

Turning to `CC(=O)Nc1ccc(NC(=S)NC(=O)c2ccc([N+](=O)[O-])c(C)c2)cc1`, the inhibition under setting [1] was -7.89% (inactive). Still for that read-out and setting: under `O=C(O)c1ccc2c(c1)C(=O)N(NC(=O)c1ccc(O)cc1)C2=O` stands -2.03% (inactive). The same measure, in the same setting: under `O=C(C1CC1)N1CCN=C1SCc1ccc(Cl)cc1` stands 55.7% (active); under `CCC(=O)N1CCN=C1SCc1ccc(F)cc1`, -3.24% (inactive).

On to `O=C(c1ccco1)N1CCN=C1SCc1cccc(Cl)c1`, for which the inhibition under setting [2] was 5.96% (inactive) and the inhibition under setting [3] worked out at 0.055%. `C/C(=N\NC(=O)CCn1nc(C)cc1C)C(C)(C)C`: under setting [1], the inhibition is -5.42% (inactive). On the same count and under the same terms, in the case of `CCCN(C(=O)CSc1nnnn1C)c1c(N)n(Cc2ccccc2)c(=O)[nH]c1=O` it was 21.9% (inactive); in that of `COc1ccc(C2C=C(c3ccc(Br)cc3)Nc3nc(NS(C)(=O)=O)nn32)cc1` (stereo unspecified), 61.9% (active); in that of `Brc1ccc(C2=CC(c3ccco3)n3ncnc3N2)cc1` (stereo unspecified), 12.4% (inactive). On the same count and under the same terms, in the case of `COc1ccc(C2=CC(c3cccc(OC)c3)n3nnnc3N2)cc1` (stereo unspecified) it was 11.1% (inactive); in that of `CC1(C)CC(=O)CC2(C1)NCC(c1ccccc1Cl)c1c2[nH]c2ccccc12` (stereo unspecified), -27.8% (inactive); in that of `COc1cccc(Nc2nnc(SCC(=O)N3CC(C)OC(C)C3)s2)c1` (stereo unspecified), 2.66% (inactive).

Take `COc1cccc(NC(=O)Nc2nnc(N3CCCCC3C)s2)c1` (stereo unspecified): the inhibition is, setting by setting: under setting [2], 37.5% (active); under setting [3], 24.8%. `CCOC(=O)c1csc(NC(=O)Nc2cccc(OC)c2)n1`: the inhibition under setting [1] is 6.16% (inactive). The same measure, in the same setting: in the case of `NC(N)=Nc1nc2ccc(Br)cc2c(=O)[nH]1` it was -2.82% (inactive); in that of `CCOc1ccc(C(=O)Nc2cccc(SC)c2)cc1`, 4.43% (inactive). On the same count and under the same terms, under `Cc1ccc(C2=C/C(=C\c3cccnc3)C(=O)O2)cc1` stands -1.53% (inactive); under `O=C(Nc1ccc2c(c1)CCC2)c1cccc(S(=O)(=O)Nc2ccccc2Cl)c1`, -3.02% (inactive).

Turning to `Cn1nnnc1SCC(=O)Nc1nc2ccccc2s1`, the inhibition under setting [1] is 0.23% (inactive). Same read-out and setting: under `C=CCn1c(SCC(=O)NCc2ccccc2)nnc1-c1cc(Br)ccc1O` stands 8.76% (inactive); under `C=CCn1c(SCC(=O)Nc2nc3ccccc3s2)nnc1-c1ccccc1O`, 47.3% (active). Still for that read-out and setting: in the case of `CCOc1cc(/C=C(/C#N)c2ccc(Cl)cc2)cc(Cl)c1OCC(=O)O` it was 51.7% (active). For `CCOC(=O)CN/C=C(\C#N)c1ccc(F)cc1`, the inhibition under setting [1] is -0.71% (inactive). Still for that read-out and setting: under `CCOc1c(Cl)cc(/C=N/O)cc1OC` stands 11% (inactive); under `O=c1oc(/C=C/c2ccccc2)nc2ccccc12`, 44.9% (active).

With `CCn1c(/C=C/c2ccc([N+](=O)[O-])o2)nc2ccccc2c1=O`, under setting [1], the inhibition is -31.9% (inactive). Regarding `S=c1[nH]nc(/C=C/c2ccccc2)o1`, the inhibition under setting [1] is -0.67% (inactive). `CC(C)(C)NC(=O)c1cccc(NC(=O)Cc2ccc(Br)cc2)c1`: the inhibition under setting [1] was 17.2% (inactive).

As for `Cc1ccccc1NC(=S)N(CCCN1CCOCC1)Cc1cccs1`, the inhibition under setting [1] is 7.45% (inactive).

`CCCc1cc(=O)[nH]c(SCC(=O)OCc2ccccc2)n1`: under setting [1], the inhibition was 0.37% (inactive). On to `CCCc1cc(=O)[nH]c(SCc2ccc(C#N)cc2)n1`, for which the inhibition under setting [1] is 42% (active). Still for that read-out and setting: in the case of `CCCc1cc(=O)[nH]c(SCc2cc(=O)oc3c(C)c(C)ccc23)n1` it was 5.14% (inactive).

Turning to `CN1CCN(S(=O)(=O)c2cccc(C(=O)O)c2)CC1`, under setting [1], the inhibition is -0.22% (inactive). For `CC(=O)n1cc([C@@H]2C=C(C(=O)N3CCN(Cc4ccc5c(c4)OCO5)CC3)O[C@H](OCc3ccc(CO)cc3)C2)c2ccccc21`, the inhibition under setting [1] is -8.36% (inactive). Consider `COc1ccc(C)cc1NC(=O)c1ccc(-c2ccc(C(C)=O)cc2)o1`, for which the inhibition under setting [1] was -5.64% (inactive). The same measure, in the same setting: in the case of `Cc1cccc(CSc2nnc(NC(=O)CSc3nnc(C)s3)s2)c1` it was 31.4% (active); in that of `Cc1cccc(NC(=O)CSc2nnc(NC(=O)CN3CCOCC3)s2)c1`, 4.51% (inactive). In the case of `Cc1nnc(SCC(=O)NCc2ccccc2)s1`, the inhibition is, setting by setting: under setting [2], -3.33% (inactive); under setting [3], 3.33%.

These data come from PubChem BioAssay AID1251 (SRMLSC, 2008).
